Screens (PubChem)
An excerpt weighted towards active compounds, which were near 2.4% of everything screened.
PABP FP inh: PABP poly(A) RNA binding inhibitors, primary screen, biochemical, fluorescence polarization, uHTS | Polyadenylate-binding protein 1 (Homo sapiens), P11940 | inhibition, % at 35 µM | 290,000 compounds, 1% hits;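 further: calls also rest on retests at 20 µM and on dose response follow-up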
eIF4E-4G inh: eIF4E–eIF4G protein interaction inhibitors, primary screen, biochemical, uHTS, TR-FRET, eIF4GI fragment; inhibition, % at 21.7 µM; AID 782, 2007; TR-FRET eIF4E-eIF4GI(517-606) binding, 2 h; Eukaryotic translation initiation factor 4E (Mus musculus) + Eukaryotic translation …; 220,000 compounds, 0.37% hits;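 active means inhibition above about 30%, limit read from the data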;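 further: 0% = full FRET control wells and 100% = background wells lacking eIF4GI fragment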
M18AAP inhibitor: PfM18AAP inhibitors, malaria aminopeptidase, primary screen, biochemical, QFRET, recombinant enzyme. H-Glu-NHMec fluorogenic cleavage. inhibition, % at 7.35 µM. 290,000 compounds, 1.2% hits. M18 aspartyl aminopeptidase (Plasmodium falciparum 3D7);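 active means inhibition above the campaign mean inhibition over all tested compounds plus 3 SD, cut at about 28% in these data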;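 further: 0% = plate median of test compound wells and 100% = 2 mM ZnCl2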
PERK inhibitor: block of dimerizer-induced PERK translation repression, primary screen, PERK inhibitor project, CHO PERK-DD cells, SEAP luminescence, HTS. Eukaryotic translation initiation factor 2-alpha kinase 3 (Homo sapiens), Q9NZJ5. CHO PERK-DD fusion, SEAP luminescence translation reporter. inhibition, % at 5.6 µM. 220,000 compounds, 0.17% hits;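 active means inhibition above the mean inhibition of all tested compounds plus 3 SD, set separately per screening campaign, cut at about 2.9% in these data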;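 further: PERK kinase domain activated by AP20187 dimerizer at 100 nM; 0% = DMSO with dimerizer and 100% = rapamycin at 8.4 µM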
Target sequence (Q9NZJ5 whole entry, looked up, the tested form may be a part): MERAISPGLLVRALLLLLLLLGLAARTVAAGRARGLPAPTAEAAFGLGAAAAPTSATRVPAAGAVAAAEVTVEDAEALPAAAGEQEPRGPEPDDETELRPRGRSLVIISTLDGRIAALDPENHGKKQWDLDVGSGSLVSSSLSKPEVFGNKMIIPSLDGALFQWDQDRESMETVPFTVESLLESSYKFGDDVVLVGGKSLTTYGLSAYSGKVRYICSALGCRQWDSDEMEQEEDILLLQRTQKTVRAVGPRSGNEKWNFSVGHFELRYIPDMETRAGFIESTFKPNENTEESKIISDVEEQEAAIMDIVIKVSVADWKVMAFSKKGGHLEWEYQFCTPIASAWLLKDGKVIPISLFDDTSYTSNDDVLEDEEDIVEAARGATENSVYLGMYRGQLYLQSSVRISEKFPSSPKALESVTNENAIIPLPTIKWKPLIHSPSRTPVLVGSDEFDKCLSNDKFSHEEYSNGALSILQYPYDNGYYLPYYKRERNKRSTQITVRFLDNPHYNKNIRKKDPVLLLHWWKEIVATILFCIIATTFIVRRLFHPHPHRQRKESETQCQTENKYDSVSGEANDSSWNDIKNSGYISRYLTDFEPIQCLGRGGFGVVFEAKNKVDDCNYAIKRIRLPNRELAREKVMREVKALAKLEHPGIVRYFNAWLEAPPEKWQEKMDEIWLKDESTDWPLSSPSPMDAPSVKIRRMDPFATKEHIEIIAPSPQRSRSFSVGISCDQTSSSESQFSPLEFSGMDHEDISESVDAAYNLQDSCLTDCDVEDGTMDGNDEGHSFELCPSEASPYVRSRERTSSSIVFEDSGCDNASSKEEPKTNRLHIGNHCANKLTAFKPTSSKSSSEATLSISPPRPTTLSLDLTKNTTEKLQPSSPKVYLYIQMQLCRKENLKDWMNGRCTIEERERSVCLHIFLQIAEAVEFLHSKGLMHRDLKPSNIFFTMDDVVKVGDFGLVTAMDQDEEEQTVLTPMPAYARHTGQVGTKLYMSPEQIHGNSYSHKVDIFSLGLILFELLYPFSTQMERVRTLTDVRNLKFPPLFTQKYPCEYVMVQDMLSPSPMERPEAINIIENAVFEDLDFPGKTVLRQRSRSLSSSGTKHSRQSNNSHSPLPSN
MLLE-PAM2 inh: inhibitors of PABP1 MLLE–PAM2 peptide binding, primary screen, biochemical, fluorescence polarization, FITC-PAM2, GST-MLLE; 360,000 compounds, 0.36% hits; Polyadenylate-binding protein 1 (Homo sapiens), P11940; inhibition, % at 20 µM; in the data active means inhibition above about 35%, passing the limit was not always enough;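 further: plate controls were DMSO wells with GST-MLLE for no effect and wells lacking GST-MLLE protein for full effect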
eIF4H inh: human eIF4H binding inhibitors, primary screen, translation initiation inhibitor project, biochemical, uHTS, fluorescence polarization | Eukaryotic translation initiation factor 4H (Homo sapiens), Q15056 | eIF4H fluorescence polarization binding assay | inhibition, % at 35 µM | 290,000 compounds, 0.94% hits;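 further: calls also rest on retests at 20 µM and on dose response follow-up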
* marks the source's active call; other numbers are inactive results; i = inactive; ? = inconclusive; / = no result given; + = active, no number. Unless noted, how the calls were made is not given here.

SMILES | PABP FP inh | eIF4E-4G inh | M18AAP inhibitor | PERK inhibitor | MLLE-PAM2 inh | eIF4H inh
CCCn1nc(C(=O)N2CCN(S(=O)(=O)c3ccc(C)c(C)c3)CC2)c2ccccc2c1=O | / | / | / | / | -30.3 | /
Cc1[nH]c2ccccc2c1/C=C/C(=O)c1ccncc1 | 52.2* | -1.8 | 7.2 | -0.8 | -75.1 | 72.1*
CNc1cc(-c2cc(OC)ccc2OC)ncn1 | / | / | / | / | 0.6 | /
CCc1nnc(NS(=O)(=O)c2ccc(NS(=O)(=O)c3ccc(NC(C)=O)cc3)cc2)s1 | 14.7 | -3.5 | -0.7 | 0.8 | / | 3.3
CC(=O)c1c(C)[nH]c(C(=O)Nc2ccc(Cl)cc2)c1C | 6.4 | / | 0.3 | / | -1.9 | 1.1
Cn1cccc1CC(=O)NNC(=S)NC(=O)c1ccc(F)cc1 | 22.0 | -0.9 | 25.6 | 0.9 | 16.7 | 8.7
C=CCNC(=O)COc1cc(C)ccc1C | 8.4 | 39.6* | -9.5 | 0.6 | 3.8 | -4.0
CCn1c(SCC(=O)OC)nc2sc3c(c2c1=O)CCC3 | 16.7 | 4.0 | 5.0 | -0.3 | -6.0 | 71.8*
CC1=C(C#N)C(=O)NC(=O)/C1=C\c1ccc(-c2ccc(C)cc2[N+](=O)[O-])o1 | 3.3 | 32.6* | 24.8 | -0.2 | 16.5 | ?
CC1OC23CCCCC2C(C#N)(C(=N)O3)C1(C#N)C#N (stereo unspecified) | 10.5 | 4.2 | 5.8 | 1.4 | 5.9 | 39.6
Nc1nnc(CC(=O)Nc2ccccc2)s1 | 8.2 | 3.7 | 3.0 | 3.0* | -22.9 | -0.3
Cc1ccnc(NC(=O)CCCc2ccccc2)c1 | -1.2 | 1.5 | -9.2 | 0.4 | 3.8 | 1.2
CN(Cc1cccnc1)Cc1c(C(=O)N2CCc3ccccc3C2)nc2ccc(Cl)cn12 | 36.7* | 0.6 | -0.1 | -0.2 | 13.2 | 80.5
C=CCSC1=N/C(=C\c2cc(OC)c3c(c2)OCO3)C(=O)S1 | 22.2 | -1.1 | 14.0 | 0.2 | -15.2 | 57.4*
CCc1ccccc1OCC(=O)N(CC)CC(=O)NCc1ccc(F)cc1 | 119.5* | 5.0 | 2.3 | 0.8 | -1.6 | +
CCCNC(=O)c1ccc2c(=O)n(Cc3ccco3)c(=S)[nH]c2c1 | 99.0* | -7.0 | 9.7 | 0.7 | -62.4 | 91.4*
COc1ccccc1C(=O)NCCNc1nc2cc(C)cc(C)c2cc1C#N | 16.6 | / | 2.4 | / | 17.2 | 9.3
CCOc1ccc(NCc2cc3cc(OC)ccc3[nH]c2=O)cc1 | 57.2* | 7.3 | 11.2 | -1.7 | 3.5 | 35.0*
CN(C(=O)COC(=O)c1cc(NS(=O)(=O)c2cc([N+](=O)[O-])ccc2Cl)ccc1O)C1CCCCC1 | -3.4 | -6.7 | -2.7 | -0.1 | -7.7 | -6.1
NC(CO)C(=O)NNCc1ccc(O)c(O)c1O (stereo unspecified) | 8.4* | 21.8 | 29.0* | -0.3 | 47.9* | 97.3*
CCCCn1c(-c2cccnc2)n[nH]c1=S | 10.0 | 1.8 | 30.5* | 0.3 | -13.3 | -3.0
O=C(/C=C/c1ccc([N+](=O)[O-])cc1)N(c1ccccn1)C1CCCCC1 | 14.2 | -0.4 | 42.6* | 0.0 | 9.2 | 4.9
CC(=O)C1C(c2ccco2)c2c(noc2C)CC1(C)O (stereo unspecified) | -1.3 | 3.7 | -10.6 | 3.0* | 3.7 | -0.6
CC(=O)O/N=C/c1c(C)c(C=O)n2ccccc12 | 55.3* | 4.8 | -0.5 | 2.1 | -6.3 | 21.5
Cc1c(C(=O)O)cccc1-c1ccc(/C=C2\SC(=O)NC2=O)o1 | 34.3* | / | 21.4 | / | -6.0 | 54.5*
SMILES | PABP FP inh | eIF4E-4G inh | M18AAP inhibitor | PERK inhibitor | MLLE-PAM2 inh | eIF4H inh
Cc1[nH]c(=O)[nH]c(=S)c1C(=O)Nc1ccc(Cl)c(Cl)c1 | / | / | / | / | -23.8 | /
COc1ccccc1C(CNC(=O)c1ccc(OCc2c(C)noc2C)cc1)N1CCCC1 (stereo unspecified) | / | / | / | / | -11.8 | /
CCCOc1ccc(/C=C2\SC(=S)N(CC3CCCO3)C2=O)cc1 (stereo unspecified) | -6.6 | -0.7 | 1.1 | 0.8 | 8.5 | 1.2
COc1ccc(NC(=O)c2sc3nc(Cc4ccccc4)cc(C(F)(F)F)c3c2N)cc1OC | -2.6 | 1.3 | 4.6 | -0.4 | -5.0 | 1.5
O=C(/C=C/c1cccc2ccccc12)c1ccncc1 | 1.1 | 0.5 | 13.1 | -0.8 | 24.9 | -5.2
O=C(CN1C(=O)S/C(=C\c2ccc(Cl)cc2)C1=O)NNC(=O)c1ccccc1O | 3.7 | 32.6* | -1.4 | 1.3 | -12.9 | 17.8
COc1ccc(NC(=S)N/N=C2\CC(C)(C)Oc3ccc(OC)cc32)cc1 | -2.3 | 2.3 | -7.5 | 0.2 | 36.8* | -6.8
Cc1[nH]nc(SCC(=O)NCc2ccccc2)c1[N+](=O)[O-] | -1.6 | 11.9 | -7.3 | 0.6 | 2.1 | -1.2
CCC1c2ccc(C)n2CCN1C(=O)Nc1cc(Cl)ccc1OC (stereo unspecified) | -0.3 | 2.4 | -1.6 | -0.1 | 11.6 | 43.2
CCCOC(=O)c1c(NC(=O)C2CCCO2)sc(C(=O)OC)c1C (stereo unspecified) | 0.2 | -7.5 | 39.5* | 1.2 | 44.7* | 0.0
Cc1[nH]c(=S)[nH]c(=O)c1CCOc1ccccc1 | -5.0 | -7.7 | 7.0 | 3.1* | -9.8 | -2.4
COc1ccc(CC(=O)N/N=C/c2ccc(-c3ccc(F)cc3)o2)cc1OC | 4.9 | -2.7 | 3.2 | -1.6 | -4.8 | 0.0
CCN(CC)S(=O)(=O)c1ccc(N2CCOCC2)c(NC(=O)c2cnccn2)c1 | -7.0 | -0.3 | 1.4 | 0.3 | 1.6 | -0.6
N=c1c(C(=O)NCc2ccccc2)cc2c(=O)n3ccccc3nc2n1Cc1ccco1 | 51.7* | / | -0.1 | -1.3 | 4.1 | 84.4*
O=C(CCl)Nc1ccc(N=Nc2ccccc2)cc1 | 62.0 | 14.9 | 2.2 | 0.8 | -5.8 | +
O=[N+]([O-])c1cc(S(=O)(=O)N2CCCC2)ccc1N/N=C/c1cccnc1 | 2.7 | 0.8 | 1.8 | 0.9 | -0.9 | -4.4
CC(C)c1nnc(NC(=O)c2ccc(N3C(=O)CCC3=O)cc2)s1 | -14.2 | 4.7 | 1.2 | 1.1 | -3.4 | -15.4
Cc1ccc2cc(CN(Cc3ccc4c(c3)OCO4)Cc3nnnn3Cc3ccco3)c(=O)[nH]c2c1 | -3.3 | -21.5 | 2.5 | -0.9 | 8.7 | 0.1
CC(=O)Nc1ccc2c(COC(=O)CC3Sc4ccccc4NC3=O)cc(=O)oc2c1 (stereo unspecified) | 87.2* | 9.0 | 0.2 | 1.2 | -70.5 | ?
CC(C)(C)C(=O)Nc1cccc(-c2cc(-c3c(Cl)cccc3Cl)no2)c1 | 4.5 | 8.3 | 3.0 | -1.7 | 5.2 | -1.7
COc1ccc2c(C)cc(SCC(=O)N3CCOCC3)nc2c1 | 123.8* | -5.7 | 4.2 | -0.2 | -85.5 | 123.7*
Cc1ccc(-c2nc3ccccc3nc2NN)cc1 | 3.5 | -2.7 | 30.7* | -0.6 | -122.6 | -7.8
COC(=O)C(NC(=O)CCc1nnc2ccc(N3CCCCC3)nn12)C(C)C (stereo unspecified) | -2.1 | / | 3.6 | / | 2.9 | 5.3
